Measured values taken from PubChem BioAssay.
Calls of active or inactive are those of the source. Unless noted, how the calls were made is not given here.

How the values were obtained:
[1] = resazurin metabolic signal in HepG2 cells – cell-based, resazurin fluorescence, 24 h, PK04 Diversity Set, profiling panel (AID 1172); conditions: HepG2 viability, higher = more signal; further: test concentration not given here
[2] = budding yeast growth changes without added modifier – OD600, strain BY4716, 24 h, basal condition, primary screen (AID 1173); conditions: S. cerevisiae BY4716 growth, OD600, 24 h; higher = more signal, called active from +8 up or from −8 down
[3] = viability profiling in MM1S myeloma cells – cell-based, resazurin fluorescence, basal, 24 h, PK04 Diversity Set, profiling panel (AID 1174); conditions: higher = more signal, called active from +8 up or from −8 down;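 further: MM1S multiple myeloma cell line; test concentration not given here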
[4] = molecular target: Dihydroorotate dehydrogenase (quinone), mitochondrial (Plasmodium falciparum (isolate 3D7)) (UniProt Q08210); experiment: inhibition of P. falciparum DHODH – biochemical, C-terminal His tag, absorbance 600 nm, primary screen (AID 1175); conditions: PfDHODH enzyme, DCIP absorbance 600 nm; higher = more signal, called active from +8 up or from −8 down;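 further: recombinant parasite enzyme with a five histidine tag at its C terminus; test concentration not given here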
Chain of Dihydroorotate dehydrogenase (quinone), mitochondrial (Plasmodium falciparum (isolate 3D7)) (Q08210 whole entry, looked up): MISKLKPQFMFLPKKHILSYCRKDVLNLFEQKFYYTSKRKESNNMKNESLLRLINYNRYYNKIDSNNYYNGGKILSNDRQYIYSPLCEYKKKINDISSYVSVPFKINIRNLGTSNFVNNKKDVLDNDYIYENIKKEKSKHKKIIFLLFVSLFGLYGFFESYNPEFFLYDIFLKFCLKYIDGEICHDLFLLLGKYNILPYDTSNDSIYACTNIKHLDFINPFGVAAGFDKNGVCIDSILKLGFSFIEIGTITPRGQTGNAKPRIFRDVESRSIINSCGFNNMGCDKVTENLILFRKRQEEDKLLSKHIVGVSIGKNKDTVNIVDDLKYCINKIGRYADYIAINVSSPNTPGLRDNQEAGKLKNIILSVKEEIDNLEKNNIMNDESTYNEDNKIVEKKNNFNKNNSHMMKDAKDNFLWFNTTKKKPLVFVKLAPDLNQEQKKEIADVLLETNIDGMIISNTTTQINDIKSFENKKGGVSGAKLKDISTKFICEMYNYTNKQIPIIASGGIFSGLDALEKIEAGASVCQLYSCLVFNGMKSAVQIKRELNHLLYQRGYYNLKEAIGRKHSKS

[5] = inhibition of PAO1 biofilm formation – strain PAO1, LB-PBS medium, absorbance 600 nm, primary screen (AID 1176); further: test concentration not given here; conditions: P. aeruginosa PAO1 growth/biofilm, A600, 12 h; higher = more signal
[6] = growth modulation of vineyard yeast isolate – strain RM11-1a, OD600, basal, 24 h, primary screen (AID 1177);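 further: cultures grown under basal conditions with no added stressor; test concentration not given here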; conditions: S. cerevisiae RM11-1a growth, OD600, 24 h; higher = more signal, called active from +8 up or from −8 down
[7] = growth of efflux-deficient E. coli DRC39 – strain DRC39, OD650, 24 h, E. coli filamentation inducers, primary screen (AID 1178);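 further: growth measured as culture turbidity by optical density at 650 nm; test concentration not given here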; conditions: E. coli DRC39 acrAB, higher = more signal, called active from +8 up or from −8 down
[8] = growth of efflux-deficient E. coli DRC39 – strain DRC39, OD650, 48 h, E. coli filamentation inducers, primary screen (AID 1179);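 further: screen aims at cell division blockers that make cells filament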; conditions: E. coli DRC39 delta-acrAB growth, higher = more signal, called active from +8 up or from −8 down
[9] = viability profiling in RPMI8226 myeloma cells – cell-based, resazurin fluorescence, basal, 24 h, PK04 Diversity Set, profiling panel (AID 1180); conditions: higher = more signal;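 further: RPMI8826 multiple myeloma cell line at 5000 cells per well; test concentration not given here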
[10] = molecular target: E3 ubiquitin-protein ligase XIAP (Homo sapiens) (UniProt P98170); experiment: small molecules binding XIAP protein – biophysical, small-molecule microarray, fluorescence 635 nm, primary screen (AID 1181); conditions: higher = more signal;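 further: score merges 667 nm emission and signal to noise over triplicate slides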
Chain of E3 ubiquitin-protein ligase XIAP (Homo sapiens) (P98170 whole entry, looked up): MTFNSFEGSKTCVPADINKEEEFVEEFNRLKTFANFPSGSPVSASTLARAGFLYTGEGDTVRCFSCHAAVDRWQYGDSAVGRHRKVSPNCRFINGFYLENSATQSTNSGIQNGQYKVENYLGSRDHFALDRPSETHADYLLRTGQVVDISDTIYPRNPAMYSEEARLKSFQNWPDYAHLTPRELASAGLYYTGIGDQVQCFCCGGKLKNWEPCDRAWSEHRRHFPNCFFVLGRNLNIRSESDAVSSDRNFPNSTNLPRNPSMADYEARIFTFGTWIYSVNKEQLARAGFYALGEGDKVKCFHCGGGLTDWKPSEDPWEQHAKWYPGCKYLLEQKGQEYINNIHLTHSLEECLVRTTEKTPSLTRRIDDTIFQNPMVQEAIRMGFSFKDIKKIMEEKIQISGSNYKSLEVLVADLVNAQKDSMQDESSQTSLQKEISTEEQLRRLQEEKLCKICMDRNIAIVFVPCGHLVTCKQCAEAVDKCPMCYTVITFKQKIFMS

Row | Compound | z-score [1] | z-score [2] | z-score [3] | composite z-score [4] | z-score [5] | z-score [6] | z-score [7] | z-score [8] | z-score [9] | composite z-score [10]
1 | CC(C)C[C@@H]1NC(=O)[C@@H]2C[C@H](C(=O)NCCCCCC[N+](C)(C)C)[C@H](c3ccc(O)cc3)N2C1=O | -0.219 | 0.54 (inactive) | 0.181 (inactive) | 0.191 (inactive) | -0.282 (inactive) | 1.11 (inactive) | 0.487 (inactive) | 0.62 (inactive) | 0.0176 | -0.0056
2 | COCCCNC(=O)[C@@]1(C)c2ccccc2C(=O)N(Cc2cc(C(F)(F)F)cc(C(F)(F)F)c2)[C@H]1c1ccc(CO)cc1 | -0.063 | -0.0384 (inactive) | 0.186 (inactive) | 1.03 (inactive) | 0.127 (inactive) | 0.429 (inactive) | 0.534 (inactive) | 1.3 (inactive) | 0.394 | -0.204
3 | CC1=C2[C@@H](CCc3ccccc3)OB(O)C[C@@H]2n2c(=O)n(-c3ccccc3)c(=O)n2C1 | -0.32 | -2.07 (inactive) | -0.498 (inactive) | 0.369 (inactive) | -0.177 (inactive) | -0.42 (inactive) | -0.618 (inactive) | -0.63 (inactive) | -0.582 | 0.0193
4 | C=CCC(OC(C)=O)[C@@H]1[C@@H](N(Cc2ccc(-c3ccccc3)cc2)C(=O)Cc2ccc(F)cc2)c2cc(OCCCO)ccc2N1C(=O)c1ccc2ccccc2n1 (stereo not given in full) | 1.29 | -0.186 (inactive) | 1.08 (inactive) | -0.203 (inactive) | -0.619 (inactive) | -0.452 (inactive) | 0.918 (inactive) | 0.761 (inactive) | 0.893 | 0.103
5 | C=C(COC)/C(=C/C[C@H](OC(=O)c1ccncc1)c1cccc(OCCO)c1)c1cc(C(=O)OC)ccc1OC | 0.13 | -0.0964 (inactive) | 0.544 (inactive) | -2.67 (inactive) | -0.21 (inactive) | -0.42 (inactive) | 0.629 (inactive) | 0.237 (inactive) | 0.406 | -0.102
6 | C[C@]1(C(=O)NCc2ccccc2)c2ccccc2C(=O)N(Cc2cc(F)cc(C(F)(F)F)c2)[C@H]1c1ccc(CO)cc1 | -0.555 | -0.276 (inactive) | -0.179 (inactive) | 0.225 (inactive) | 0.155 (inactive) | 0.179 (inactive) | 1.2 (inactive) | 1.6 (inactive) | 0.0748 | 0.0256
7 | O=C1OCCC=C[C@H]2OC34C=CCN(Cc5ccccc5)C(=O)[C@H]3N(CCCCCO)C(=O)[C@@H]4C12 (stereo not given in full) | 1.12 | -0.266 (inactive) | 1.61 (inactive) | -1.12 (inactive) | 0.357 (inactive) | 0.484 (inactive) | 1.24 (inactive) | 0.927 (inactive) | 1.4 | 0.13
8 | CCOC(=O)C1=CCC(C(C)(C)C)N(S(=O)(=O)c2ccc(C)cc2)C1 (stereo not given) | -0.462 | 0.586 (inactive) | -0.0359 (inactive) | 0.406 (inactive) | -0.321 (inactive) | 1.29 (inactive) | -0.021 (inactive) | -0.52 (inactive) | -0.719 | -0.0476
9 | COCCOC(=O)N1C(=O)[C@@]2(c3cc(C#CCNC(N)=O)ccc31)[C@H](c1ccc(OCCO)cc1)N1[C@H](c3ccccc3)[C@H](c3ccccc3)OC(=O)[C@H]1[C@@H]2C(=O)N1CCc2cc(OC)c(OC)cc2C1 | 0.358 | 2.29 (inactive) | 0.296 (inactive) | -0.597 (inactive) | 2.26 (inactive) | 3.21 (inactive) | 0.583 (inactive) | 0.582 (inactive) | 0.665 | -0.0999
10 | CN1C(=O)C2C=CC(C(O)c3ccccn3)N(Nc3ccccc3)C2C1=O (stereo not given) | -1.03 | 0.727 (inactive) | -0.467 (inactive) | 1.42 (inactive) | 1.28 (inactive) | 1.57 (inactive) | -0.206 (inactive) | -0.387 (inactive) | -0.878 | 0.742
11 | COc1ccc(CCNC(=O)[C@@]2(Sc3ccc(C)cc3)CC(=O)N(Cc3ccccc3Cl)[C@@H]2c2ccc(CO)cc2I)cc1 | 0.254 | -4.37 (inactive) | -2.75 (inactive) | -0.725 (inactive) | 0.379 (inactive) | -1.37 (inactive) | 0.853 (inactive) | 1.36 (inactive) | -1.71 | 0.0512
12 | COC(=O)c1ccc(C(O)C2C=CC3C(=O)N(c4ccccc4)C(=O)C3N2Nc2ccc(C#N)cc2)o1 (stereo not given) | -0.407 | -0.959 (inactive) | -0.582 (inactive) | -0.847 (inactive) | 1.38 (inactive) | 0.0055 (inactive) | -1.52 (inactive) | -0.249 (inactive) | -0.357 | -0.22
13 | CCCCC=C[C@@H](NC(=O)c1ccc(C(=O)OC)cc1)c1ccccc1 | 2.26 | 0.399 (inactive) | 1.13 (inactive) | -0.543 (inactive) | -0.567 (inactive) | 1.18 (inactive) | -0.0227 (inactive) | 0.623 (inactive) | 3.78 | -0.145
14 | O=C1O[C@@H](c2ccccc2)[C@@H](c2ccccc2)N2[C@@H](c3ccc(OCCO)cc3)[C@]3(C(=O)Nc4ccc(C#CC5=CCCCC5)cc43)[C@@H](C(=O)O)[C@H]12 | 0.332 | -0.734 (inactive) | -1.5 (inactive) | -13.5 (active) | 2.07 (inactive) | 1.44 (inactive) | 0.448 (inactive) | 0.0447 (inactive) | -1.43 | 0.104
15 | Cc1cc(C)c(C(O)C2C=CC3C(=O)N(c4ccccc4)C(=O)C3N2Nc2ccc(C#N)cc2)c(C)c1 (stereo not given) | -0.833 | 0.011 (inactive) | 0.0952 (inactive) | 0.623 (inactive) | 1.26 (inactive) | 0.384 (inactive) | -0.232 (inactive) | -0.185 (inactive) | -0.451 | -0.253
16 | C=C[C@H](C)[C@@H](O)c1ccc(O)c2ccccc12 | 0.146 | -12.2 (active) | -1 (inactive) | -0.177 (inactive) | 1.03 (inactive) | 0.248 (inactive) | 0.537 (inactive) | 0.445 (inactive) | -0.791 | -0.0622
17 | CC(C)c1ccc(NN2C(C(O)c3c(F)cccc3Cl)C=CC3C(=O)N(c4ccccc4)C(=O)C32)cc1 (stereo not given) | -1.59 | -0.134 (inactive) | -1.35 (inactive) | 1.36 (inactive) | 0.807 (inactive) | 1.5 (inactive) | -0.576 (inactive) | -0.895 (inactive) | -1.42 | -0.132
18 | CS(=O)(=O)CCOC(=O)C1=CC(CCCO)=CC(c2cccs2)N(Cc2cc3c(cc2Br)OCO3)C=C1C(=O)OCCS(C)(=O)=O (stereo not given) | 1.13 | -2.65 (inactive) | 0.209 (inactive) | 0.359 (inactive) | 0.142 (inactive) | 0.379 (inactive) | 0.571 (inactive) | 0.503 (inactive) | 0.0578 | 0.122
